Reference: PubChem BioAssay (Tox21)
Records with an inconclusive call do not appear. Unmarked numbers belong to inactive results. Activity calls are given as the source filed them. Calls come from the whole dose curve; as a rule, active = well fitted cell-killing curve with a large enough effect in the repeat runs (not every such curve was filed as active); inconclusive = weak or mixed curves, or effect the other way; inactive = no such curve, though single readings can be large or run the other way.

Test: qHTS assay to identify small molecule antagonists of the farnesoid-X-receptor (FXR) signaling pathway - cell viability counter screen (AID 743221); note: nearly all actives have a fitted effect of over 50% in size
Conditions: FXR-bla HEK293T viability, CellTiter-Glo luminescence, 16 h; series mostly up to 62.6 µM; activity change, negative = cytotoxicity: at the top concentration
Text: National Center for Advancing Translational Sciences [NCATS]
NIH Chemical Genomics Center [NCGC]
U.S. Environmental Protection Agency [EPA]
National Institutes of Environmental Health Sciences [NIEHS]
National Toxicology Program [NTP]
U.S. Food and Drug Administration [FDA]
The farnesoid-X-receptor (FXR), a nuclear hormone receptor, is highly expressed in liver, intestine, kidney and adrenal cortex. Natural ligands of FXR are the bile acids (Cholic acid, Chenodeoxy cholic acid etc). FXR is an important regulator of diverse metabolic pathways, including the bile acid homeostasis, lipid and glucose metabolisms. FXR regulates the expression of target genes by binding either as a monomer or as a heterodimer with the retinoid X receptor (RXR). Numerous studies have reported that FXR exerts protective function during cholestasis, diabetes, liver regeneration, and cancer. To identify compounds that inhibit FXR signaling, GeneBLAzer FXR-UAS-bla HEK 293T cell line (Invitrogen, Carlsbad, CA) containing a beta-lactamase reporter gene under the control of a UAS response element was used to screen the Tox21 10K compound library. The cytotoxicity of the Tox21 compound library against the FXR-bla cell line was tested in parallel by measuring the cell viability using CellTiter-Glo assay in the same wells.
Tox21 Assay Protocol Summary:
FXR-bla cells were dispensed at 5000 cells/5uL/well in 1536-well black wall/clear bottom plates using a Multidrop Combi (Thermo Fisher Scientific, Waltham, MA) dispenser. After the assay plates were incubated at 37 C and 5% CO2 for 5 h, 23 nL of compounds dissolved in DMSO, positive controls or DMSO only was transferred to the assay plate by a Pintool station (Kalypsys, San Diego, CA), followed by addition of 1 uL Chenodeoxycholic acid (50 uM, final concentration in the wells). The assay plates were incubated at 37C for 16 h. After 1 uL of LiveBLAzerTM B/G FRET substrate was added using a Bioraptr Flying Reagent Dispenser (FRD) workstation (Beckman Coulter, Indianapolis, IN), the plates were incubated at room temperature for 2 h, and fluorescence intensity was measured by an Envision plate reader (PerkinElmer, Shelton, CT). For cell viability readout that measures cytotoxicity, 4uL/well of CellTiter-Glo reagent was added into the assay plates using a Bioraptr FRD. After 30 min incubation at room temperature, the luminescence intensity in the plates was measured using a ViewLux plate reader (PerkinElmer).
% is set by controls: 0 for no effect and ±100 for the full control effect; potency is the fitted concentration of half-maximal effect.

| Structure (SMILES) | activity change, negative = cytotoxicity | Potency |
| --- | --- | --- |
| II | -2.51% |  |
| C=CC(=O)OC | -0.1% [at 81.1 µM] |  |
| CCCC(=O)Cl | -3.22% |  |
| CC(C)(OO)c1ccccc1 | 0.743% |  |
| CCC(C)(NC(=O)c1cc(Cl)c(C)c(Cl)c1)C(=O)CCl (stereo not given) |  | 55.3 µM (active) |
| O=C(O)c1ccccc1C(=O)Nc1cccc2ccccc12 | -23.9% |  |
| CCO[C@H]1O[C@@H]2OC3(C)CC[C@H]4[C@H](C)CC[C@@H]([C@H]1C)[C@@]24OO3 | -7.97% |  |
| Sc1ccccc1Cl | 0.738% |  |
| CCC(Br)(CC)C(=O)NC(N)=O | 5.63% |  |
| CC(=O)NC1CCSC1=O (stereo not given) | 9.55% |  |
| COc1cc(Cl)c(OC)cc1Cl | 1.14% |  |
| O=C(Nc1ccccc1)Nc1ccnc(Cl)c1 | 9.82% |  |
| COc1cc(CC(C)N)cc2c1OCO2 (stereo not given) | 0.11% [at 81.1 µM] |  |
| CCCCc1c(C)nc(NCC)nc1OS(=O)(=O)N(C)C | 10.8% |  |
| CCOP(=O)(OCC)O/C(=C/Cl)c1ccc(Cl)cc1Cl | 0.746% |  |
| CC(C)N(CCC(C(N)=O)(c1ccccc1)c1ccccn1)C(C)C (stereo not given) | 8.36% |  |
| OC(c1ccc(Cl)cc1)(c1ccc(Cl)cc1)c1cccnc1 | 0.584% |  |
| O=C(C(Cl)(Cl)Cl)C(Cl)(Cl)Cl | 5.06% [at 81.1 µM] |  |
| NC(=O)C(Cl)(Cl)Cl | -1.21% [at 81.1 µM] |  |
| CC(C)O.CC(C)O.OCCN(CCO)CCO.OCCN(CCO)CCO.[Ti] | 6.18% |  |

| Structure (SMILES) | activity change, negative = cytotoxicity | Potency |
| --- | --- | --- |
| CO/N=C(/C(=O)OC)c1ccccc1COc1ccccc1C | -1.5% |  |
| ClCc1ccccc1 | -0.908% |  |
| CCOC(=O)COc1cc(-c2nn(C)c(OC(F)F)c2Cl)c(F)cc1Cl | 2.88% |  |
| c1ccc(C2CC2)c(OCC2=NCCN2)c1 | 2.94% |  |
| CC(=O)c1cc2c(cc1C)C(C)(C)C(C)CC2(C)C (stereo not given) | -21.4% |  |
| COC(=O)C(Cl)C(=O)OC | -4.12% |  |
| O=C1NCN(c2ccccc2)C12CCN(CCCOc1ccc(F)cc1)CC2 | -22.8% |  |
| CCc1ccc(C(=O)NN(C(=O)c2cc(C)cc(C)c2)C(C)(C)C)cc1 | 20.8% |  |
| O=C(O)COc1ccc(Cl)cc1 | 5.96% |  |
| CC1(C)CCC(Cc2ccc(Cl)cc2)C1(O)Cn1cncn1 (stereo not given) | -5% |  |
| O=S(=O)(Cl)c1ccccc1 | 4.62% [at 81.1 µM] |  |
| [O-][Cl+]O | -0.144% |  |
| CCCCC(CC)COP(=O)(Oc1ccccc1)Oc1ccccc1 (stereo not given) | -13.5% |  |
| N#C/C(N)=C(/N)C#N | -3.45% |  |
| CCOC(=O)[C@]1(c2ccccc2)Oc2ccccc2[C@@H]1N | -18% |  |
| CC(C)(CCl)C(=O)Cl | 8.24% |  |
| CCCCCCC#N | -1.34% |  |
| CCn1cc[n+](C)c1 |  | inactive |
| Cl/C=C\Cl | -13% |  |
| O=[N+]([O-])c1cc(C(F)(F)F)cc([N+](=O)[O-])c1Cl | 1.34% [at 81.1 µM] |  |
